Results reported in PubChem BioAssay.
Unmarked numbers belong to inactive results. Calls of active or inactive are those of the source. Rule as the data show it, unless noted: active = inhibition above about 42%; inactive = the rest.

Key:
[1] = StAR promoter reporter inhibitors, counter-screen for LRH-1 inverse agonist project, cell-based, luminescence, high throughput (AID 651611; in the data active = inhibition above about 28%); conditions: StAR promoter luciferase reporter counterscreen, at 3.6 µM, stronger effect = higher value
[2] = molecular target: Nuclear receptor subfamily 5 group A member 2 (Homo sapiens) (UniProt O00482); experiment: NR5A2 activity suppression in reporter cells – cell-based, luminescence, confirmation (AID 651613); conditions: cell-based LRH-1 luciferase reporter, inverse agonism; at 3.6 µM; stronger effect = higher value;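 also: HEK293T cells co-transfected with LRH-1 and StAR promoter luciferase reporter; 0% = vehicle wells and 100% = parental cells lacking receptor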
Nuclear receptor subfamily 5 group A member 2 (Homo sapiens), sequence (O00482 whole entry, looked up): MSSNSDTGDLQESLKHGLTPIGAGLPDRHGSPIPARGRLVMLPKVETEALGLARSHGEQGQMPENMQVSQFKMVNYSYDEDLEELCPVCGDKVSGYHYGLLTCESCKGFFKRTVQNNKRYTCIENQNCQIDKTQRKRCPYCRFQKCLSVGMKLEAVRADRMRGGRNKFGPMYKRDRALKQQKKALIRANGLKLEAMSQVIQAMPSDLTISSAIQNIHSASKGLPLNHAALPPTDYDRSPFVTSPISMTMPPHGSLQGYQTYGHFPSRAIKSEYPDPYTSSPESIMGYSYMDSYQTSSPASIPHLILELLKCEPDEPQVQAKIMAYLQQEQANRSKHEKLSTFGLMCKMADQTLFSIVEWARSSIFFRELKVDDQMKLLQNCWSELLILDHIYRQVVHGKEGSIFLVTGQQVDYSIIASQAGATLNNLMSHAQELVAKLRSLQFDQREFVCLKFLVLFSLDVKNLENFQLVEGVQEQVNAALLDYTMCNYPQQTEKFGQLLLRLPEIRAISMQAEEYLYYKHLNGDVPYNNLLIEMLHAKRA

[3] = molecular target: Steroidogenic factor 1 (Homo sapiens) (UniProt Q13285); experiment: inverse agonism at SF1 nuclear receptor – cell-based, luminescence, high throughput, counter-screen for LRH-1 inverse agonist project (AID 651614; in the data active = inhibition above about 44%;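 also: cells cotransfected with StAR promoter reporter and SF1 expression vector; 0% = vehicle on cells with receptor and 100% = vehicle on cells lacking receptor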); conditions: cell-based SF1 luciferase reporter, at 3.6 µM, stronger effect = higher value
Steroidogenic factor 1 (Homo sapiens), sequence (Q13285 whole entry, looked up, the tested form may be a part): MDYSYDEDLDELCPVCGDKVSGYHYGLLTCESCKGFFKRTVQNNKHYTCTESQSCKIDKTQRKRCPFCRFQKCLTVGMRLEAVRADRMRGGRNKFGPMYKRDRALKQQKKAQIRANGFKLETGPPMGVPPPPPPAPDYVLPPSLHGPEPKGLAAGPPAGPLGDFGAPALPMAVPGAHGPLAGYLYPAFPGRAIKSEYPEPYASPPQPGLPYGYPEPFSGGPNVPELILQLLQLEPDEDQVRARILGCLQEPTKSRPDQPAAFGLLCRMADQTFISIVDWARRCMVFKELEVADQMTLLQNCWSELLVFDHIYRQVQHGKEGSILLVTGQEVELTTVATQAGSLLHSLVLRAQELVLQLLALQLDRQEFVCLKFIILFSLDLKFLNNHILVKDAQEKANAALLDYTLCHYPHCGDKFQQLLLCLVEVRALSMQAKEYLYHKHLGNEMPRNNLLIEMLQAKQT

[4] = compounds suppressing VP16-driven luciferase signal – cell-based, luminescence, high throughput, counter-screen for LRH-1 inverse agonist project (AID 651615; in the data active = inhibition above about 33%); conditions: Gal4-VP16 luciferase reporter cells, at 3.6 µM, stronger effect = higher value

| SMILES | inhibition [1] | inhibition [2] | inhibition [3] | inhibition [4] |
| --- | --- | --- | --- | --- |
| Cc1ccc(OCc2nnc(SCC(=O)Nc3ccc4c(c3)OCCO4)n2Cc2ccco2)cc1 | 6.71% | 45.5% (active) | 41.2% | 1.35% |
| COc1ccc(C2=CC(=O)CC(C)(C)C2)cc1OC | -7.16% | 59.1% (active) | 51.9% (active) | 11.7% |
| COc1ccc(N2CCN(C(=O)CSc3nc4ccccc4c(=O)[nH]3)CC2)cc1 | 12.5% | 46.8% (active) | 27.8% | -12.9% |
| CC(CCc1ccccc1)NC(=O)COc1ccc(S(=O)(=O)N2CCOCC2)cc1[N+](=O)[O-] (stereo not given) | -7.62% | 35.2% | 31.7% | 24.5% |
| CCCc1nnc(SCC(=O)Nc2ccc(OC)cc2)o1 | 5.23% | 42.6% (active) | 45% (active) | -8.5% |
| CCCc1cc(NCC2CCCO2)n2c(nc3ccccc32)c1C#N (stereo not given) | -0.55% | 40.1% | 35.5% | 1.26% |
| Cc1ccc(Cn2cnc3ccccc32)cc1C | 2.29% | 36.2% | 32.6% | 7.91% |
| Clc1ccc2c(c1)-c1ccccc1C1=NCCN12 | 51.8% (active) | 90.7% (active) | 70.4% (active) | 64.1% (active) |
| CCN(CC)c1nc(-c2ccccn2)nc(-c2ccccc2)c1C#N | 11.5% | 53.4% (active) | 55.7% (active) | 13.6% |
| Cc1c(OCC(=O)NCCCN2CCOCC2)ccc2c(-c3ccccc3)cc(=O)oc12 | 2.78% | 37.8% | 36.5% | 5.76% |
| Cc1cc(C)nc(-n2nc(C)cc2Nc2ccccc2)n1 | 4.56% | 35.7% | 19.6% | 24% |
| O=C(CSc1nccc(=O)[nH]1)Nc1ccc(N2CCOCC2)cc1 | 4.42% | 61.3% (active) | 47.8% (active) | -3.99% |
| CN1CCN(C2=C(Cl)C(=O)N(c3ccc(Cl)c(Cl)c3)C2=O)CC1 | 11.1% | 39.3% | 41.6% | -5.07% |
| COc1ccc(NC(=O)COC(=O)CNC(=O)c2cc(OC)c(OC)c(OC)c2)cc1 | 8.08% | 42.9% (active) | 50.5% (active) | -7.21% |
| Cc1cc(N2CCN(C(=O)c3ccco3)CC2)n2nc(-c3cccc(F)c3)cc2n1 | 14.2% | 54.6% (active) | 60.6% (active) | -10.7% |
| COc1ccnc(Oc2ccccc2)c1C(=O)N/C=N/OCc1ccccc1F | 12.8% | 56.9% (active) | 48.8% (active) | -12.9% |
| O=C(COc1ccc(Nc2ccccc2)cc1)Nc1ccncc1 | 19.2% | 52.8% (active) | 51.6% (active) | 41.4% (active) |
| Cc1c(C(=O)NC(C)c2ccncc2)oc2ccccc12 (stereo not given) | -19.6% | 44.2% (active) | 42.9% (active) | -7.87% |
| COc1cc(N)c2ncccc2c1Cl | -0.07% | 17.4% | 11.9% | 10.7% |
| CCCc1cc(NCCOCCO)n2c(nc3ccccc32)c1C#N | 4.93% | 45.1% (active) | 36.6% | -14.6% |
| COc1cc(C2CC(=O)c3c([nH]c(C(=O)OCCOC(C)C)c3C)C2)cc(OC)c1OC (stereo not given) | 24.2% | 40% | 56.8% (active) | 43.3% (active) |
| Cc1ccccc1C(=O)N1CCN(c2ccc(NC(=O)c3ccc([N+](=O)[O-])o3)cc2)CC1 | 25.2% | 64.4% (active) | 69.1% (active) | 2.37% |
| O=C(CN1CCN(S(=O)(=O)c2cc(Cl)ccc2Cl)CC1)Nc1ccc2c(c1)OCCO2 | 19% | 59.6% (active) | 59.1% (active) | -3.13% |
| COc1ccc(CCNC(=O)COC(=O)c2cccn2C)cc1 | 19% | 42.9% (active) | 46.3% (active) | -13.7% |
| CC1(C)Cc2ccccc2/C(=C/C(=O)c2ccccc2)N1 | 0.1% | 39% | 36.2% | 15.6% |
